Results from PubChem BioAssay (NCI).
Compounds without any hit were thinned out: in the full panel of roughly 83,000, 20% have a hit.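 Note: values are percent growth. 100 is the growth of untreated cells, values between 100 and 0 indicate rising inhibition; between -100 and 0 indicates cell death.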 Activity calls are given as the source filed them. Rule for the calls: active = growth percent below 10; inactive = the rest.

How the values were obtained:
Assay in all cases: NCI-60 one-dose screen, 48 h (100 = growth as untreated, 0 = no growth, -100 = all killed)
Conditions in all cases: 10 µM unless noted
[1] = test system: NCI-H23 lung
[2] = test system: NCI-H226 lung
[3] = test system: NCI-H322M lung
[4] = test system: HOP-62 NSCLC
[5] = test system: NCI-H460 lung
[6] = test system: HOP-92 NSCLC
[7] = test system: NCI-H522 lung
[8] = test system: A549/ATCC NSCLC
[9] = test system: 786-0 renal
[10] = test system: COLO 205 colon
[11] = test system: DU-145 prostate
[12] = test system: K-562 leukemia
[13] = test system: MALME-3M melanoma
[14] = test system: MDA-MB-231 breast
[15] = test system: RXF 393 renal
[16] = test system: SF-268 CNS
[17] = test system: SF-295 CNS
[18] = test system: SF-539 CNS
[19] = test system: UACC-257 melanoma
[20] = test system: M14 melanoma

Measured: growth

CCCCCCCCCCCCCC[n+]1cccc(C(N)=O)c1
active: [6] -26.8% | [7] -35.3% | [9] -40% | [10] -66.8% | [12] 9.03% | [13] -33.9% | [14] -22.9% | [15] -41.4% | [16] -24.2% | [17] -30.9% | [18] -5.92% | [20] -38.8%
inactive: [1] 13.9% | [2] 13.8% | [3] 16.8% | [4] 17.1% | [5] 14.8% | [8] 69.5% | [11] 27.8% | [19] 24.3%

C/C=C/C1OC23CCCCC2C(C#N)(C(=N)O3)C1(C#N)C#N (stereo not given)
inactive: [1] 101% | [2] 103% | [3] 102% | [4] 103% | [5] 101% | [6] 117% | [7] 74.1% | [8] 104% | [9] 105% | [10] 91.6% | [11] 95.1% | [12] 94.7% | [13] 99% | [14] 110% | [15] 116% | [16] 97.6% | [17] 110% | [18] 98.2% | [19] 93.3% | [20] 92.8%

CC[C@]1(O)CC2CN(CCc3c([nH]c4ccccc34)[C@@](C(=O)OC)(c3cc4c(cc3OC)N(C=O)[C@H]3[C@@](O)(C(=O)OC)[C@H](OC(C)=O)[C@]5(CC)C=CCN6CC[C@]43[C@@H]65)C2)C1 (stereo not given in full)
active: [2] 2.28% | [5] 3.19% | [7] -21.5% | [10] -61.1% | [11] -46.8% | [14] -31.3% | [16] 3.28% | [17] 6.3% | [18] 5.55% | [20] 4.87%
inactive: [1] 21.5% | [3] 59.8% | [4] 16.9% | [6] 25.4% | [8] 16.7% | [9] 16.8% | [12] 14.7% | [13] 54.7% | [15] 65.2% | [19] 53.8%

CN(C)Cc1ccc[nH]1
active: [19] 0.0923%
inactive: [1] 93.2% | [2] 93.3% | [3] 130% | [4] 117% | [5] 103% | [6] 103% | [7] 67.6% | [8] 99.4% | [9] 107% | [10] 101% | [11] 115% | [12] 113% | [13] 126% | [14] 77.6% | [15] 95.3% | [16] 103% | [17] 90.1% | [18] 92.3% | [20] 93.2%

O=C(N/N=C1\c2ccccc2-c2cccc(C(=O)O)c21)c1ccc(O)cc1
inactive: [1] 98.2% | [2] 89.6% | [3] 86.4% | [4] 93.8% | [5] 96.6% | [6] 78.6% | [7] 86.5% | [8] 95.8% | [9] 97.5% | [10] 107% | [11] 101% | [12] 105% | [13] 88.2% | [14] 92.2% | [15] 97.6% | [16] 96.6% | [17] 102% | [18] 97.7% | [19] 99.5% | [20] 98%

O=C(CCNCc1ccccc1)c1ccccc1
inactive: [1] 106% | [2] 102% | [3] 110% | [4] 104% | [5] 110% | [6] 120% | [7] 101% | [8] 101% | [9] 108% | [10] 111% | [11] 105% | [12] 108% | [13] 104% | [14] 121% | [15] 116% | [16] 108% | [17] 90% | [18] 98.1% | [19] 102% | [20] 105%

Cc1cc(C)nc(SCC(=O)Nc2cccc(N=Cc3ccccc3O)c2)n1
inactive: [1] 98% | [2] 93.8% | [3] 101% | [4] 102% | [5] 101% | [6] 77.4% | [7] 86.6% | [8] 101% | [9] 103% | [10] 105% | [11] 104% | [12] 96.2% | [13] 101% | [14] 89.5% | [15] 101% | [16] 98.7% | [17] 102% | [18] 100% | [19] 103% | [20] 98.2%
